Rows were chosen to be rich in hits. Some 4.2% of all compounds tested hit in one or more screens of this group.
ALOX12 inh = ALOX12 (human) lipoxygenase inhibition; purified 12hLO, xylenol orange hydroperoxide absorbance; 580,000 tested, 1.1% active; Potency, µM (top dose mostly 108 µM), for inactives: at the top dose activity change, negative = inhibition, most hits filed as inhibitors; AID 1671190
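Purified human 12hLO (150 nM final) in 25 mM Hepes, 0.01% Triton X-100, pH 7.0 was preincubated 15 min at room temperature with compound. Then 40 uM arachidonic acid was added, 30 min. Hydroperoxide was read by Fe-XO absorbance ratio 573/405 nm.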
VDR inhibitor = vitamin D3 receptor (human) inhibition; VDR-SRC2-3 peptide fluorescence polarization, 2 h; 400,000 tested, 0.93% active; Potency, µM, for the others: max response, negative = inhibition, actives largely listed as inhibitors; P11473; AID 504847
Target sequence (P11473 whole entry, looked up): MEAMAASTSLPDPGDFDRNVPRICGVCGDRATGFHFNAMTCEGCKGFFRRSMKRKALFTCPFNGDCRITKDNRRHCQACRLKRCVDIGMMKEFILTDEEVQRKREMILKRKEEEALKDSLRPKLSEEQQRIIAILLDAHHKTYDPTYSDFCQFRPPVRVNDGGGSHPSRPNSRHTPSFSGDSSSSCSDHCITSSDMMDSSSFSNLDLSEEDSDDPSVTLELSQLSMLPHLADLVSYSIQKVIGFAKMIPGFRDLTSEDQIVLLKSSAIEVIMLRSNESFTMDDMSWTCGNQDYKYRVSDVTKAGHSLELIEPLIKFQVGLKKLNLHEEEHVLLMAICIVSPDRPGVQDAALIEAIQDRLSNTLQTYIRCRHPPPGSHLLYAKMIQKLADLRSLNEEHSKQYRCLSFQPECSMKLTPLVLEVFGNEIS
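FP read-out; VDR + SRC2-3 coactivator peptide; 23 nl compound by pintool; 2 h RT incubation; reagents held at 4 deg C, protected from light.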
Sfp PPTase inh = blocks B. subtilis Sfp PPTase activity; Q9F4F7; Biochemical Sfp PPTase activity, qHTS; Potency, µM, inactives show largest response in the series, negative = inhibition, actives largely listed as inhibitors; 310,000 tested, 3.5% active; AID 1490;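 note: the enzyme is Sfp with the accession as filed and its product quenches rhodamine fluorescence; 0% = enzyme reaction without inhibitor and -100% = no enzyme wells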
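Step 1, compound plus 15 nM Sfp-PPTase, 15 min, room temperature. Step 2, add rhodamine-CoA (5 uM) and BHQ-2-YbbR (12.5 uM). Step 3, read 525/598 nm fluorescence at 0 and 30 min.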
PLK1 PBD inh = blocks phosphopeptide binding to human PLK1 polo-box domain; P53350; Plk1 PBD binding of FITC phosphopeptide, fluorescence polarization; Potency, µM, without a hit: max response, negative = inhibition, hits mostly inhibitors; 360,000 tested, 2.8% active; AID 720504; note: series mostly up to about 57 µM; nearly all actives have a fitted effect of over 65% in size
Starred values were filed as active, the others as inactive; ? = inconclusive; . = not tested or not shown; ! = not active in a repeat; [ ] = remark or other dose. Calls come from the whole dose curve; as a rule, active = well fitted curve in the direction sought with a large enough effect; inconclusive = small, poorly fitted or top-dose-only effect, or another doubt; inactive = no such curve, though single readings can be large; an effect the other way counts as inactive or inconclusive. Unless noted, % is set by controls: 0 for no effect and ±100 for the full control effect; potency is the fitted concentration of half-maximal effect.

SMILES | ALOX12 inh | VDR inhibitor | Sfp PPTase inh | PLK1 PBD inh
Cc1noc(NS(=O)(=O)c2ccc(NC(=O)c3cc(-c4ccccc4Cl)nc4ccccc34)cc2)c1C | -15% | -17% | 23% | 38µM*
Clc1ccc(-c2nnc(SCc3cn4ccsc4n3)n2CC2CCCO2)cc1 (stereo not given) | 2% | -5% | 5% | -5%
O=C(NC1CC(=O)N(c2cccc(F)c2)C1)c1cc2ccccc2o1 (stereo not given) | -21% | 5% | . | .
O=C(CN(Cc1ccco1)C(=O)CNS(=O)(=O)c1ccc(Cl)cc1)NCc1ccc(F)cc1 | 0% | -22% | . | 27µM*
Cc1nc(NC(=O)c2ccccc2)sc1-c1csc(Nc2ccccc2Cl)n1 | 40µM* | . | . | .
COc1ccccc1CNC(=O)c1cccc(N(C)C)c1 | 1.8µM* | 7% | -4% | -7%
CCOC(=O)NNc1ccc2nonc2c1[N+](=O)[O-] | . | 35µM* | 20µM* | 8.4µM*
CC1CCCCN1C(=O)C1CC(c2ccc(F)cc2)=NO1 (stereo not given) | -14% | -8% | 1% | -3%
CC(C)NC(=O)c1cc(-c2ccc(Cl)cc2)nc2ccccc12 | 6% | . | . | .
Cc1cccc(-n2cnc(C(=O)NC3CCCCCC3)c2)n1 | -11% | -2% | 17% | 24µM*
O=S(=O)(Nc1cccc2ccccc12)c1ccccc1 | 0% | 4% | 10% | 3%
O=[N+]([O-])c1ccc(O)c(C=Nc2ccc3oc(Cc4ccc(Cl)cc4)nc3c2)c1 | . | . | 28µM* | .
Cc1noc(C)c1-c1nc(N2CCN(C)CC2)c2ccccc2n1 | 18µM* | -14% | -13% | .
Cc1c(NC(=S)NNC(=O)CCC(=O)O)c(=O)n(-c2ccccc2)n1C | 0% | -8% | 45µM* | -6%
NC(=S)NN=C1CCCCCCCCCC1 | 45µM* | ? | . | -14%
COc1ccc(C2C3=C(CC(C)(C)CC3=O)Nc3c2c(=O)n(C)c(=O)n3C)cc1OC (stereo not given) | -3% | ? | 26% | 12µM*
CCOC(=O)C1=C[C@@H](OC(CC)CC)[C@H](NC(C)=O)[C@@H](N)C1 | -9%[57.4 µM] | . | . | .
COc1cc(C2C(=O)N(C3CCCCCC3)CC(=O)N2CCC2=CCCCC2)ccc1OC(C)C (stereo not given) | -17% | 13% | . | .
CCn1cc(C(=O)NC(=S)Nc2ccccc2[N+](=O)[O-])cn1 | ? | -19% | 79µM* | ?
O=C(NNc1nc2ccccc2s1)Nc1ccc(F)cc1 | ? | 12% | 100µM* | -14%
O=C(CN1C(=O)NC(Cc2ccccc2)C1=O)Nc1ccc(OC(F)(F)F)cc1 (stereo not given) | 4% | -11% | . | 3%
CC(Oc1cccc(Cl)c1)C(=O)Nc1nc(-c2ccccn2)cs1 (stereo not given) | -14% | 3% | . | 19µM*
CC[C@@]1(O)C(=O)OCc2c1cc1n(c2=O)Cc2cc3c(CN(C)C)c(O)ccc3nc2-1 | ? | -5% | 16% | 6µM*
O=C(CN1CCN(c2ccc([N+](=O)[O-])cc2)CC1)c1ccccc1 | ? | -19% | ? | -26%
O=S(=O)(c1ccc(-c2csc(Nc3cccc4ccccc34)n2)cc1)N1CCCCC1 | 16µM* | . | . | .
SMILES | ALOX12 inh | VDR inhibitor | Sfp PPTase inh | PLK1 PBD inh
CC(C)OC(=O)CC(=O)CSc1nc(-c2ccc(F)cc2)cc(-c2ccccc2)c1C#N | -3% | ? | 3% | 24µM*
COc1ccc(CN/C=C2\CCCCC2=O)cc1 | -27% | -7% | 11% | -3%
Cc1ccc(C)c(NC(=O)c2cnn(-c3ccccc3)c2C)c1 | -20% | -11% | 13% | -8%
COc1ccc(/C=N/Nc2nncc3ccccc23)cc1 | ? | 3% | 50µM* | -28%
O=C(OCC(=O)c1ccccc1Br)c1ccccn1 | -20% | -3% | 56µM* | ?
Cc1sc2nc3ccc(NCc4ccco4)nn3c(=O)c2c1C | 0% | 4% | 32µM* | -19%
CS(=O)(=O)N(Cc1nnc(-c2cccs2)o1)c1ccc(Cl)cc1F | -11% | -21% | 12% | 12µM*
Cc1onc(-c2ccccc2)c1C(=O)n1cccn1 | 0% | -5% | 18% | -6%
CC(=O)c1cccc(/C=C/c2ccccc2)c1 | 44% | . | . | .
Cc1c(NC=C(C#N)C#N)c(=O)n(-c2ccccc2)n1C | 7% | -6% | 3% | -1%
Cc1cccc(C(=O)O/N=C(\N)c2cccc([N+](=O)[O-])c2)c1 | -2% | -1% | 16% | -16%
COc1ccc(N(CC(=O)NC2CCCCC2)S(=O)(=O)c2cccs2)cc1 | 6% | 1% | . | -7%
Cc1nc2c(OCc3ccccc3)cccn2c1N(C)C(=O)C1CCCCC1 | 50µM* | . | . | -6%
O=C(Nc1ccc(-c2noc(/C=C/c3ccccc3)n2)cc1)c1ccc(Br)o1 | 28µM* | . | . | .
COc1ccc(CN2CCc3nc(C4CC4)nc(-c4ccc(O)cc4)c3CC2)cc1 | -15% | . | . | .
O=C(NC(Cc1ccccc1)C(=O)O)/C(=C\c1ccco1)NC(=O)c1ccccc1Br (stereo not given) | -18% | -25% | 50µM* | -10%
CN1CCN([C@@H]2[C@H](O)[C@H](CO)O[C@@H]2CN(Cc2ccc(Cl)cc2)Cc2cccc(Cl)c2)CC1 | 14µM* | . | . | .
O=C(CCn1c(=O)c2cccn2c2ccc(F)cc21)NCCc1ccccc1 | ? | -5% | -6% | -4%
Cc1c(C)n(CC(O)CN2CCN(C)CC2)c2ccccc12 (stereo not given) | 3% | -6% | 2% | -8%
CCC(=O)NNc1ccc(Br)cc1 | -19% | 12% | -5% | -5%
COc1ccc(C2/C(=C(\O)c3ccc(C)cc3)C(=O)C(=O)N2CCCO)cc1 (stereo not given) | 0.56µM* | . | . | .
COc1ccc(CN2CCN(Cc3c[nH]c4ccccc34)CC2)cc1 | 0.71µM* | 8% | 50µM* | -12%
CCCOc1ccccc1C1C2=C(CC(C)(C)CC2=O)Nc2ccccc2N1C(C)=O (stereo not given) | 19% | . | . | .
Cc1ccccc1NC(=O)COC(=O)CCc1ccccc1 | -4% | -11% | 9% | 6µM*

High-throughput results as filed in PubChem BioAssay.
